# Columns and labels:
# Assay in all cases: DAPPL (digital affinity profiling via proximity ligation, sequencing); 10 mM Tris-HCl pH 7.5, 50 mM NaCl, 1 mM DTT, 4% glycerol, room temperature, 30 min; GST-TFs on glutathione beads, 16-mer random dsDNA library, 0.1% formaldehyde crosslink after washing; high values mean tight binding
# [1] = target: ETV5 (Homo sapiens, UniProt P41161 1-510); conditions: protein: recombinant; tags: N-terminal GST; dsDNA, one strand shown
# Method in brief: (§1)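 Yeast served to express human transcription factors as GST fusions, which were then captured on glutathione beads and labelled with DNA barcodes. Pooled with a tag-only sample, they were incubated with 200 nmole of a 16-mer random double-stranded DNA library for 30 min at room temperature in Tris/NaCl/DTT/glycerol buffer, washed, crosslinked with 0.1% formaldehyde, ligated by proximity, amplified by PCR and sequenced. Dividing each hexamer's read frequency for a factor by its frequency for the tag-only sample gives the binding signal.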
# [2] = target: HSF1 (Homo sapiens, UniProt Q00613 1-529); conditions: protein: recombinant; tags: N-terminal GST; chain copies: 3; dsDNA, one strand shown
# Method in brief: as §1
# [3] = target: T1, SPIC (Homo sapiens, UniProt Q8N5J4 1-248); conditions: protein: recombinant; tags: N-terminal GST; dsDNA, one strand shown
# T1 sequence: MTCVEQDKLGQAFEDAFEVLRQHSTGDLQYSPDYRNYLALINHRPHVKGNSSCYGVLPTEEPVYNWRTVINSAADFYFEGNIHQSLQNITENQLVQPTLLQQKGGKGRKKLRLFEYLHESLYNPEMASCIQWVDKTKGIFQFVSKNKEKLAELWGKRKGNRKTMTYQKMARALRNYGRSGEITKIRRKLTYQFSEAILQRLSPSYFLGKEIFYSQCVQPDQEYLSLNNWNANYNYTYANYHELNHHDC
# Method in brief: as §1
# [4] = target: ELF4 (Homo sapiens, UniProt Q99607 1-663); conditions: protein: recombinant; tags: N-terminal GST; dsDNA, one strand shown
# Method in brief: as §1
# [5] = target: T2, ELK4 (Homo sapiens, UniProt P28324-2 1-405); conditions: protein: recombinant; tags: N-terminal GST; dsDNA, one strand shown
# T2 sequence: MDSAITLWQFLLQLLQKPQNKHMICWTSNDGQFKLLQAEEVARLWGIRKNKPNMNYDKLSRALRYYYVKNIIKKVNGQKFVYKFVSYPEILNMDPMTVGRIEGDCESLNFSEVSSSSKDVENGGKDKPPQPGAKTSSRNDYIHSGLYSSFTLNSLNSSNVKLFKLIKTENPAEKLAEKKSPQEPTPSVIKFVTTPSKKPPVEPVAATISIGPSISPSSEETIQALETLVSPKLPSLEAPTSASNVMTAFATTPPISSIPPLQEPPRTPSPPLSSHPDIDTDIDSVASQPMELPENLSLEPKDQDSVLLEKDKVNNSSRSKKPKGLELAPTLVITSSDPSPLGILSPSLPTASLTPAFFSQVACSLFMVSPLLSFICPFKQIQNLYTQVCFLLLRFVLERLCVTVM
# Method in brief: as §1
# [6] = target: T3, ETV2 (Homo sapiens, UniProt O00321 1-342); conditions: protein: recombinant; tags: N-terminal GST; dsDNA, one strand shown
# T3 sequence: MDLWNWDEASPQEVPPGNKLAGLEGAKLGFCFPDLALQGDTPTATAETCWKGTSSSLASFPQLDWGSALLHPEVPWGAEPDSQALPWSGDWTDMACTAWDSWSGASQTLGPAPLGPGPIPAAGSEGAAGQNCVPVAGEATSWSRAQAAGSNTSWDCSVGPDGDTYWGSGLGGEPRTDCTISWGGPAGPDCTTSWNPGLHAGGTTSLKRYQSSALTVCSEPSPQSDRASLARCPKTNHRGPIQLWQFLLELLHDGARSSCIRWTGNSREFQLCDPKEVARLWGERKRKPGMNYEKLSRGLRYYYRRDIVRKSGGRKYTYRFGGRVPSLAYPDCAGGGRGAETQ
# Method in brief: as §1
# [7] = target: T4, ELF3 (Homo sapiens, UniProt P78545 1-371); conditions: protein: recombinant; tags: N-terminal GST; dsDNA, one strand shown
# T4 sequence: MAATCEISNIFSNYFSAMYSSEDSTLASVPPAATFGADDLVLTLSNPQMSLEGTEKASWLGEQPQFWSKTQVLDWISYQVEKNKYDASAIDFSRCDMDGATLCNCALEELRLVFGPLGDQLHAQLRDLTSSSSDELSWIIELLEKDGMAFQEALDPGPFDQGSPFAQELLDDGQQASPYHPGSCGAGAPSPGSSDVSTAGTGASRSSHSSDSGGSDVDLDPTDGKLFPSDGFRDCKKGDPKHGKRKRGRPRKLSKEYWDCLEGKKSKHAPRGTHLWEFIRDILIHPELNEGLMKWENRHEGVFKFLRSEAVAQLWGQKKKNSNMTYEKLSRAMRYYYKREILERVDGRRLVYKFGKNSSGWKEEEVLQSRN
# Method in brief: as §1
# [8] = target: T5, ERF (Homo sapiens, UniProt P50548 1-548); conditions: protein: recombinant; tags: N-terminal GST; dsDNA, one strand shown
# T5 sequence: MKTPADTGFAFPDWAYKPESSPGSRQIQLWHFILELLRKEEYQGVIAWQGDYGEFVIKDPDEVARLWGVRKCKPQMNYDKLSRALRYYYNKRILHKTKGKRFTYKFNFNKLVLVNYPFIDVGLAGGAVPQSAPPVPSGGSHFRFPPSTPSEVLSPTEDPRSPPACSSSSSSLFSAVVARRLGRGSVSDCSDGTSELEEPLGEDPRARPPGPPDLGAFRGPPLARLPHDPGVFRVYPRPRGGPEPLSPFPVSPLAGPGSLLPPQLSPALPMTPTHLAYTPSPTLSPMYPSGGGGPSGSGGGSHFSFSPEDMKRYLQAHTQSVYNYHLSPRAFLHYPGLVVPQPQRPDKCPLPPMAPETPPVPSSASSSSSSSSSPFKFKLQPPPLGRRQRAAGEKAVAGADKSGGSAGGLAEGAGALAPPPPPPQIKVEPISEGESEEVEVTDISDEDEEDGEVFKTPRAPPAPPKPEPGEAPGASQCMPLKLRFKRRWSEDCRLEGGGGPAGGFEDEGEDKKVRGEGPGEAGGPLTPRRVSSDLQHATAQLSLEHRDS
# Method in brief: as §1
# [9] = target: T6, ETV3L (Homo sapiens, UniProt Q6ZN32 1-361); conditions: protein: recombinant; tags: N-terminal GST; dsDNA, one strand shown
# T6 sequence: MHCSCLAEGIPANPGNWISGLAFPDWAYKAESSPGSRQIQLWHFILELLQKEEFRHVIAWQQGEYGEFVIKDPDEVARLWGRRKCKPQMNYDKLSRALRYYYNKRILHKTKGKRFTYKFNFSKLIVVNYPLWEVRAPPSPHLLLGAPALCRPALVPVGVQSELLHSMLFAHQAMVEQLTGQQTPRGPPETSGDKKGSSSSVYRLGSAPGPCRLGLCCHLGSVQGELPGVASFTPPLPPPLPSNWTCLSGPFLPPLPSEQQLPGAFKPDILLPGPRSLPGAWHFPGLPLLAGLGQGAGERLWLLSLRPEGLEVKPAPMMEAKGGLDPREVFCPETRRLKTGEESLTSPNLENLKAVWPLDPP
# Method in brief: as §1
# [10] = target: T7, ETS2 (Homo sapiens, UniProt P15036 1-469); conditions: protein: recombinant; tags: N-terminal GST; dsDNA, one strand shown
# T7 sequence: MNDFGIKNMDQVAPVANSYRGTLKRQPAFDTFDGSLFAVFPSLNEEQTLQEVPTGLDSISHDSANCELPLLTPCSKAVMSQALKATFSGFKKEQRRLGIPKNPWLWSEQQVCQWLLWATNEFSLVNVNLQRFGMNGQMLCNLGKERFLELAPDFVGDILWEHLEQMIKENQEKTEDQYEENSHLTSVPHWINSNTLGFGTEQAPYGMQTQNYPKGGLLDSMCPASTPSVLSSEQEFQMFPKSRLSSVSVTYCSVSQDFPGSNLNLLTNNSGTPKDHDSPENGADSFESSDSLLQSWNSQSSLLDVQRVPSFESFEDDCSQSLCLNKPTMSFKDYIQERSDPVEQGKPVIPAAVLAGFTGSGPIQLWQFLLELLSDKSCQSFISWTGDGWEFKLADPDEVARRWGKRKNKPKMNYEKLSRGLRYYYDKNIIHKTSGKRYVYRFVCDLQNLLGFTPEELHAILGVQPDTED
# Method in brief: as §1
# [11] = target: T8, SPDEF (Homo sapiens, UniProt O95238 1-335); conditions: protein: recombinant; tags: N-terminal GST; dsDNA, one strand shown
# T8 sequence: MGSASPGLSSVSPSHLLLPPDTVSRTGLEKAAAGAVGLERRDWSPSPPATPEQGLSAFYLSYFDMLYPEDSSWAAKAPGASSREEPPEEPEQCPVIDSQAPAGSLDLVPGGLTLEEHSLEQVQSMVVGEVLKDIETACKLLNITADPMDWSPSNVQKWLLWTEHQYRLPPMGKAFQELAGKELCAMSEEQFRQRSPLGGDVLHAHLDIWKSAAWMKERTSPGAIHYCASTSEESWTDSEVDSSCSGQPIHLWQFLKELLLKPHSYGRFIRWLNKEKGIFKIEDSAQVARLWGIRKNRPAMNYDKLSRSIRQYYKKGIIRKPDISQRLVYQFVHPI
# Method in brief: as §1
# [12] = target: T9, ETV7 (Homo sapiens, UniProt Q9Y603 1-341); conditions: protein: recombinant; tags: N-terminal GST; dsDNA, one strand shown
# T9 sequence: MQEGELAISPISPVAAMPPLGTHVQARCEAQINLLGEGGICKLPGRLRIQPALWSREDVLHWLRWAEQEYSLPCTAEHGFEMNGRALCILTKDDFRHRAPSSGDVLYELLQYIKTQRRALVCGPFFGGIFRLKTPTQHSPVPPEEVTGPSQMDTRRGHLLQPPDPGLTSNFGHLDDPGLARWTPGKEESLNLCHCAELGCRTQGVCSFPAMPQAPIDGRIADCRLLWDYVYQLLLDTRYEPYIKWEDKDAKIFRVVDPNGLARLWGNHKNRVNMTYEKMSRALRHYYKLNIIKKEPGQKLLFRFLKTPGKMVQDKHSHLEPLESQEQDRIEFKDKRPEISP
# Method in brief: as §1
# [13] = target: T10, ELF5 (Homo sapiens, UniProt Q9UKW6-2 1-255); conditions: protein: recombinant; tags: N-terminal GST; dsDNA, one strand shown
# T10 sequence: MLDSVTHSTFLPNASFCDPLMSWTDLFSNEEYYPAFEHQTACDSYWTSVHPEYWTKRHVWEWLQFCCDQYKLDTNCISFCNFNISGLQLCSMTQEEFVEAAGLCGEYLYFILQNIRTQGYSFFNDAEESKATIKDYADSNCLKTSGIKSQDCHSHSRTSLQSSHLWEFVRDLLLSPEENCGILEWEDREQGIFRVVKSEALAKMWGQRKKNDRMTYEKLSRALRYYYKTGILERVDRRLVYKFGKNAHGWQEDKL
# Method in brief: as §1
# [14] = target: T11, ETV3 (Homo sapiens, UniProt P41162-2 1-143); conditions: protein: recombinant; tags: N-terminal GST; dsDNA, one strand shown
# T11 sequence: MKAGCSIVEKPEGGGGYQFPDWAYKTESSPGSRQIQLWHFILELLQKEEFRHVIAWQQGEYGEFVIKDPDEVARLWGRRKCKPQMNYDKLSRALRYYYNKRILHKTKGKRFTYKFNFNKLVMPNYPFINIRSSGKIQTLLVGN
# Method in brief: as §1
# [15] = target: ETV6 (Homo sapiens, UniProt P41212 1-452); conditions: protein: recombinant; tags: N-terminal GST; dsDNA, one strand shown
# Method in brief: as §1
# Chain of HSF1 (Q00613 whole entry): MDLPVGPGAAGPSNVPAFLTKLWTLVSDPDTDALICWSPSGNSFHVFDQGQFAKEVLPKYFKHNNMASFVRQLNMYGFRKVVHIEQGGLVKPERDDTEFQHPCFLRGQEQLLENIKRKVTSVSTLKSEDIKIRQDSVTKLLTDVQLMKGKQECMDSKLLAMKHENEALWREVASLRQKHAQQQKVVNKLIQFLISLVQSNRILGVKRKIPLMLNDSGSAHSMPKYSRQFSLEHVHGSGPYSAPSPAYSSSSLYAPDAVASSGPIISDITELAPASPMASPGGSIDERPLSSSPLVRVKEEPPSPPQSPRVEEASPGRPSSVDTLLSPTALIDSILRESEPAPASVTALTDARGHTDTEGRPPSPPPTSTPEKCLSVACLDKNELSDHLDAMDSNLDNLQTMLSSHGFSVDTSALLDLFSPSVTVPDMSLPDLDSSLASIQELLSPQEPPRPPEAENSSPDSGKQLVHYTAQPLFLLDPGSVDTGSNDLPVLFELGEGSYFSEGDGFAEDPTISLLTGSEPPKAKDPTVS
# Chain of ELF4 (Q99607 whole entry): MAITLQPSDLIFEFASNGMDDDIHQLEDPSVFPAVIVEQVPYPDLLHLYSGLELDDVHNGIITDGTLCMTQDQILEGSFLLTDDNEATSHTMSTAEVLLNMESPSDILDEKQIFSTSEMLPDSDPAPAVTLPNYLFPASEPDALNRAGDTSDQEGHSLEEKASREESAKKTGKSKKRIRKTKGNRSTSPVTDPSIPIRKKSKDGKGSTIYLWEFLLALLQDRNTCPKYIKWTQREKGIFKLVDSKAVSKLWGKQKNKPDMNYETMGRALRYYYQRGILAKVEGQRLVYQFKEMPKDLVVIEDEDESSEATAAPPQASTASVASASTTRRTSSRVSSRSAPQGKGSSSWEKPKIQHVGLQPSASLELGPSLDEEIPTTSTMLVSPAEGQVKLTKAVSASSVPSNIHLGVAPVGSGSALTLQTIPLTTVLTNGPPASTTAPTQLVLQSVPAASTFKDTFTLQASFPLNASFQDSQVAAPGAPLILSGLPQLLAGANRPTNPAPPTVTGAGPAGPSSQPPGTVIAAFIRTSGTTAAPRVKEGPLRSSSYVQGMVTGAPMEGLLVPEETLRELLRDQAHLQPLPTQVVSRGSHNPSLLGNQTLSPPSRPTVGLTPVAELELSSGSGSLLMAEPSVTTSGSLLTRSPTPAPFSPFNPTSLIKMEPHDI
# Chain of ETV6 (P41212 whole entry): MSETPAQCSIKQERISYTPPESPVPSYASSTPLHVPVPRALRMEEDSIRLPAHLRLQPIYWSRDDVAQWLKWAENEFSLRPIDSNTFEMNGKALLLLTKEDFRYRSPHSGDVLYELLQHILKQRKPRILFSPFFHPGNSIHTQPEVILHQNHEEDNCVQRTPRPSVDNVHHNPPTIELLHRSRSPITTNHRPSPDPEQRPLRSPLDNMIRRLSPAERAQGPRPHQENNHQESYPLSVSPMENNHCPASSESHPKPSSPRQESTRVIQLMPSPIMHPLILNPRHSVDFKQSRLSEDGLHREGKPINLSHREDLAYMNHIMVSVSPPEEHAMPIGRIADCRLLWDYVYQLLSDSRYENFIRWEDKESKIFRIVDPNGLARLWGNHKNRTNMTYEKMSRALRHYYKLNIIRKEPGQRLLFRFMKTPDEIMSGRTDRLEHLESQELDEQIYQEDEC
# Chain of ETV5 (P41161 whole entry, the tested form may be a part): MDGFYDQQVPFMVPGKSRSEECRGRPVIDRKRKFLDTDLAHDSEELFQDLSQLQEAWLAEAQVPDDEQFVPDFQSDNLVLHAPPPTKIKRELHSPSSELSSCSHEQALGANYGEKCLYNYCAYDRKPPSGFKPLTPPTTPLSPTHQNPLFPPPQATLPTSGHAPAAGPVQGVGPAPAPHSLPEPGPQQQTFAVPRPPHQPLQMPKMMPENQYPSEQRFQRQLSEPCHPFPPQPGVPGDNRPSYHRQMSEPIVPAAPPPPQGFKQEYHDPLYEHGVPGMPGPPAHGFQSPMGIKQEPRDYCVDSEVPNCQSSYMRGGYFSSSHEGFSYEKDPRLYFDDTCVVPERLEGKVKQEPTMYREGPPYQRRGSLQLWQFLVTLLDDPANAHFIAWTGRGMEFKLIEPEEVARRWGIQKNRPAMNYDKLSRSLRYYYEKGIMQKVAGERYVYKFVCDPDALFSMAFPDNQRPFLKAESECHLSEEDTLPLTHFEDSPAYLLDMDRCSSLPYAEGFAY
sequence,measurement,setting,value
AAAGGT,binding signal,[1],"1.05 fold enrichment (6-mer frequency, TF over GST control)"
same,binding signal,[2],"1.02 fold enrichment (6-mer frequency, TF over GST control)"
same,binding signal,[3],"1.09 fold enrichment (6-mer frequency, TF over GST control)"
same,binding signal,[4],"1.02 fold enrichment (6-mer frequency, TF over GST control)"
same,binding signal,[5],"1.05 fold enrichment (6-mer frequency, TF over GST control)"
same,binding signal,[6],"1.06 fold enrichment (6-mer frequency, TF over GST control)"
same,binding signal,[7],"1.17 fold enrichment (6-mer frequency, TF over GST control)"
same,binding signal,[8],"1.07 fold enrichment (6-mer frequency, TF over GST control)"
same,binding signal,[9],"1.03 fold enrichment (6-mer frequency, TF over GST control)"
same,binding signal,[10],"1.04 fold enrichment (6-mer frequency, TF over GST control)"
same,binding signal,[11],"1.11 fold enrichment (6-mer frequency, TF over GST control)"
same,binding signal,[12],"1.07 fold enrichment (6-mer frequency, TF over GST control)"
same,binding signal,[13],"1.01 fold enrichment (6-mer frequency, TF over GST control)"
same,binding signal,[14],"1.05 fold enrichment (6-mer frequency, TF over GST control)"
same,binding signal,[15],"1.11 fold enrichment (6-mer frequency, TF over GST control)"

# Source: publication PMC7862700, “An all-to-all approach to the identification of sequence-specific readers for epigenetic DNA modifications on cytosine”
